According to PubChem BioAssay (EPA / NIEHS):
Inconclusive results are not listed. Active and inactive are the calls of the source. Rule for the calls: active = hit-call score of the fitted dose curve at least 0.9, where 1 is the maximum; inconclusive = response in the unintended direction; inactive = score below 0.9.

What follows are molecules tested against Oxysterols receptor LXR-alpha (Homo sapiens) (UniProt Q13133) (assay: ATG_LXRa_TRANS: Attagene TRANS-FACTORIAL HepG2 Assay for human Liver X Receptor alpha (LXRa) (AID 2282980)). Conditions: HepG2 Attagene TRANS reporter, LXRa transactivation.
Sequence of Oxysterols receptor LXR-alpha (Homo sapiens) (Q13133 whole entry, looked up): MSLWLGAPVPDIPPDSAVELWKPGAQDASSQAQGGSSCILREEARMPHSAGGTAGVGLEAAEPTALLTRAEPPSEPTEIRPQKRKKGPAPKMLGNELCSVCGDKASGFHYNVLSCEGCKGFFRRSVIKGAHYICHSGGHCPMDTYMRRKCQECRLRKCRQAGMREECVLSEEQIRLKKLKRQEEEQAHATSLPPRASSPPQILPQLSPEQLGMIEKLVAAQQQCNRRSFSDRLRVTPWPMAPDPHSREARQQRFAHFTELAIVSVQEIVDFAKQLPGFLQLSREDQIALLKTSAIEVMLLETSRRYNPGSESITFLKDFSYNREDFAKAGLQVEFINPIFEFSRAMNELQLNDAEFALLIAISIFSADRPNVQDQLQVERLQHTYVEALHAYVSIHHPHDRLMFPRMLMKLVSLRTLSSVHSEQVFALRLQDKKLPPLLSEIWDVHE
Experimental: ATG_TRANS is a cell-based, multiplexed-readout assay that uses HepG2, a human liver cell line, with measurements taken at 24 hours after chemical dosing in a 24-well plate.ATG_LXRa_TRANS is one of 30 assay component(s) measured or calculated from the ATG_TRANS assay. It is designed to make measurements of mRNA induction, a form of inducible reporter, as detected with fluorescence intensity signals by Reverse transcription polymerase chain reaction (RT-PCR) and Capillary electrophoresis technology.Data from the assay component ATG_LXRa_TRANS was analyzed into 1 assay endpoint. This assay endpoint, ATG_LXRa_TRANS, was analyzed in the positive analysis fitting direction relative to DMSO as the negative control and baseline of activity. Using a type of inducible reporter, measures of mRNA for gain-of-signal activity can be used to understand the reporter gene at the transcription factor-level as they relate to the gene NR1H3. Furthermore, this assay endpoint can be referred to as a primary readout, because this assay has produced multiple assay endpoints where this one serves a reporter gene function. To generalize the intended target to other relatable targets, this assay endpoint is annotated to the nuclear receptor intended target family, where the subfamily is non-steroidal.
Human liver HepG2 cells are transiently transfected with multiple reporter transcription units (MRTUs) in 6-well plates using FuGene 6 reagent (Roche; 3 ml FuGene/1 mg DNA). The MRTU constructs are regulated by a cis-regulating element (promoter). […] A major difference between the CIS and TRANS system is that in CIS activities of endogenous TFs are measured, whereas the TRANS assay evaluates changes in activities of exogenous, chimeric NR-Gal4 proteins. […] At the end of 24 hour incubation, total RNA was isolated using TriZol reagent (Invitrogen). The isolated RNA is then reverse-transcribed using oligo(dT) primer and Mo-MLV reverse transcriptase (Invitrogen) with DNAse I (Ambion) treatment for 30 min. The one-tenth of the produced cDNA was amplified by PCR using Taq DNA polymerase (Invitrogen) and two reporter sequence-specific primers. The PCR products were fluorescently labeled by primer extension with 6-arboxyfluorescein (6-FAM) 5'-labeled reporter sequence-specific primer (2 min at 95 C, 20 s at 68 C and 10 min at 72 C) and these products were digested with 5U of HpaI (New England Biolabs) for 2h at 37 C. The fragments were purified using Qiaquick PCR columns (Qiagen), analyzed on an ABI 3130xL genetic analyzer (Applied Biosystems) with peak positions identified by using a set of X-rhodamine (ROX)-labeled MapMarker1000 molecular weight standards (BioVentures). The raw capillary electrophoresis data was processed using Attagraph software (Attagene).

| SMILES | outcome |
| --- | --- |
| CCCC1CCOC(C)S1 (stereo not given) | inactive |
| C1COCO1 | inactive |
| Cc1cc(O)c(C)c(C)c1O | inactive |
| CC(=O)Nc1cc(S(=O)(=O)O)cc2cc(S(=O)(=O)O)c(N=Nc3ccccc3)c(O)c12 | inactive |
| CCCCCCOc1ccc(O)cc1 | inactive |
| CCCCCC(=O)O[C@]1(C(C)=O)CC[C@H]2[C@@H]3CCC4=CC(=O)CC[C@]4(C)[C@H]3CC[C@@]21C | inactive |
| O=C(O)c1ccccc1O | inactive |
| CC(=O)c1ccc2ccccc2c1 | inactive |
| CCCCCCCCOC(=O)c1ccc(O)cc1 | inactive |
| CC(C)COC(=O)c1ccccc1O | inactive |
| CCC(C)(C)C1CCC(OC)CC1 (stereo not given) | inactive |
| C=CC(=O)OCCCCCC | inactive |
| CC1=CC[C@@H]2C[C@H]1C2(C)C | inactive |
| N#CCCCC(C#N)CCC#N (stereo not given) | inactive |
| CCc1cccc(O)c1 | inactive |
| CCCCN(CCCC)CCCCCCN(CCCC)CCCC | inactive |
| Nc1ccc(O)c(N)c1 | inactive |
| CC(C)(C)c1cc(CCC(=O)OCCSCCOC(=O)CCc2cc(C(C)(C)C)c(O)c(C(C)(C)C)c2)cc(C(C)(C)C)c1O | inactive |
| OCC=Cc1ccccc1 | inactive |
| CC(C)(O)C(=O)c1ccc(OCCO)cc1 | inactive |

| SMILES | outcome |
| --- | --- |
| CCCCCCCCCO | inactive |
| CC(=O)OC/C=C(C)/C=C/C=C(C)/C=C/C1=C(C)CCCC1(C)C | inactive |
| CC(=O)OC(C)(C)C | inactive |
| CC=CC(=O)C1=C(C)C=CCC1(C)C | inactive |
| CN1CCc2cccc3c2[C@H]1Cc1ccc(O)c(O)c1-3 | inactive |
| CC1COC(=O)O1 (stereo not given) | inactive |
| CCCO | inactive |
| CC(=O)CCC(=O)O | inactive |
| COc1ccc(OC)cc1 | inactive |
| CCNC(=S)NCC | inactive |
| [O-]/[N+](=N\O)c1ccccc1 | inactive |
| CCCCCCCCCCCCN1CCOCC1 | inactive |
| COC(=O)C(C)Oc1ccc(Oc2ncc(C(F)(F)F)cc2Cl)cc1 (stereo not given) | inactive |
| OC[C@@H](O)[C@H](O)[C@@H](O)[C@@H](O)CO | inactive |
| O=S1(=O)CC(Cl)(Cl)C(Cl)(Cl)C1 | inactive |
| Nc1ccc(N)c([N+](=O)[O-])c1 | inactive |
| CC1=CC(C)C(C=O)C(C)C1 (stereo not given) (tested in a mixture with another compound) | inactive |
| CC1=C(C=O)C(C)(C)CCC1 | inactive |
| CCC(C)C1CCCCC1=O (stereo not given) | inactive |
| N#CCCNCCC#N | inactive |
